Screening data: PubChem, National Center for Advancing Translational Sciences (NCATS)
A selection: hits, their analogues and other compounds. The true share with any hit is near 4.4%.
12-hLO inh: qHTS Assay for Inhibitors of 12-hLO (12-human lipoxygenase) | AID 1452, 2008 | 0.12% of 150,000 active | purified 12-hLO, xylenol orange hydroperoxide absorbance | Polyunsaturated fatty acid lipoxygenase ALOX12 (Homo sapiens), P18054 | Potency, µM (highest dose often 57.1 µM), inactives show at the highest dose activity change, negative = inhibition, usual class: inhibitors; note: nearly all actives have a fitted effect of over 55% in size
Target sequence (P18054 whole entry, looked up): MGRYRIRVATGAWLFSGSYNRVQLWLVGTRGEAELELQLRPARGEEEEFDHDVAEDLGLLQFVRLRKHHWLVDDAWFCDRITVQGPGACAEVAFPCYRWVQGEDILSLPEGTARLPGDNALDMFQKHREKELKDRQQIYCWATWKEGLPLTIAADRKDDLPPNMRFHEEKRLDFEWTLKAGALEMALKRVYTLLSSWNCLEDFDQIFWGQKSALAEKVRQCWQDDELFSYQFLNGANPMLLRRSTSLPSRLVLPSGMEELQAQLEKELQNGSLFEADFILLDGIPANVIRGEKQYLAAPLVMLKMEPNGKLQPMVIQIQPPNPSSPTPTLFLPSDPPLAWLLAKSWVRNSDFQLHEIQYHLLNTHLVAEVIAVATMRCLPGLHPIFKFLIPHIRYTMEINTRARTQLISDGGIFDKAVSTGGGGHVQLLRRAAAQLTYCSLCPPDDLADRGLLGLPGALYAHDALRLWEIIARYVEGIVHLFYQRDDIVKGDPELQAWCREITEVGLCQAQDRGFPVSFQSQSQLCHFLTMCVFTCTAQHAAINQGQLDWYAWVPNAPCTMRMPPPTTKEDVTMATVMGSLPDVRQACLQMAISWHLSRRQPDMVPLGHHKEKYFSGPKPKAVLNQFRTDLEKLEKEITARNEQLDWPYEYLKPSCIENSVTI
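Purified human 12hLO (150 nM final) was preincubated with compounds for 15 min at room temperature in 25 mM Hepes pH 7.0, 0.01% Triton X-100, then reacted with 40 uM arachidonic acid for 30 min. Hydroperoxide was detected with ferrous iron/xylenol orange.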
p53ts 32C tox: qHTS Screen for Compounds that Selectively Target Cancer Cells with p53 Mutations: Cytotoxicity of p53ts Cells at the Permissive Temperature. Potency, µM (top dose mostly 46.1 µM), for the others: top-dose activity change, negative = cytotoxicity, most hits filed as cytotoxic. 0.93% of 130,000 active. H1299-p53A138V at 32C, ATP luminescence viability, 24 h;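 note: 0% = DMSO and -100% = full killing by reference compound; nearly all actives have a fitted effect of over 55% in size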
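Cells: H1299 p53ts (A138V), 600/well, pre-incubated 16–30 h at 37C. Cpd up to 46 uM, 24 h, 32C. Readout: ATPlite luminescence, 20 min RT. Normalization: DMSO vs tamoxifen 100 uM. AC50 by Hill equation.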
p53ts 39C tox: qHTS Screen for Compounds that Selectively Target Cancer Cells with p53 Mutations: Cytotoxicity of p53ts Cells at the Nonpermissive Temperature | H1299-p53A138V viability at 39C, ATP luminescence, 24 h | 1.5% of 130,000 active | Potency, µM (highest dose often 46.1 µM), for the others: top-dose activity change, negative = cell killing, most hits filed as cytotoxic | AID 902, 2007; note: nearly all actives have a fitted effect of over 55% in size
HPGD inh: qHTS Assay for Inhibitors of HPGD (15-Hydroxyprostaglandin Dehydrogenase). 4.3% of 150,000 active. Potency, µM, for the others: top-dose activity change, negative = inhibition, most hits filed as inhibitors. AID 894, 2007. purified HPGD, NADH fluorescence kinetic, PGE2 substrate; active = well fitted inhibition curve with a large enough effect, not every such curve was filed as active; inconclusive = small, poorly fitted or top-dose-only effect, or another doubt; inactive = no such curve, though single readings can be large or run the other way
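20 nM HPGD preincubated 15 min at room temperature with compound in 50 mM Tris-HCl pH 8, 0.01% Tween 20. Started with 1 mM NAD+ and 30 uM prostaglandin E2; NADH fluorescence (360/450 nm) read 5 times over 30-s intervals, last minus first.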
* hit, by the source's call; ? = inconclusive; nt = no result shown; ! = not active in a repeat; [ ] = another dose, or the depositor's remark. Unless noted, calls come from the whole dose curve; as a rule, active = well fitted curve in the direction sought with a large enough effect; inconclusive = small, poorly fitted or top-dose-only effect, or another doubt; inactive = no such curve, though single readings can be large; an effect the other way counts as inactive or inconclusive. Unless noted, % is set by controls: 0 for no effect and ±100 for the full control effect; potency is the fitted concentration of half-maximal effect.

SMILES	12-hLO inh	p53ts 32C tox	p53ts 39C tox	HPGD inh
Cc1cc(=O)oc2c3c(ccc12)OCN(Cc1ccc(Cl)cc1)C3	nt	6%	-2%	nt
CCOC(=O)c1cnc2ccc(C)cc2c1Nc1ccc(OCc2ccccc2Cl)cc1	nt	-16%	-13%	nt
CCC(=O)Nc1cccc(NC(=O)c2cc3ccccc3o2)c1	-4%	10µM*	13µM*	-8%
C=CCn1c(-c2csc3c2CCC(C)C3)n[nH]c1=S (stereo unspecified)	-16%	nt	nt	20µM*
CCOC(=O)c1ccc(NC(=O)Cn2ncc(Cl)c(Cl)c2=O)cc1	-1%	nt	nt	-10%
COc1ccc(-c2nn3c(-c4ccccn4)nnc3s2)cc1OC	1%	-5%	2%	-10%
S=c1[nH]nc(-c2ccc3ccccc3n2)n1Cc1ccccc1	1%	nt	nt	11µM*
CCSc1nnc(NC(=O)C(C)C)s1	3%	nt	nt	-17%
NC1=N[C@H](c2ccc(Cl)cc2)N(c2ccc(S(=O)(=O)Nc3ncccn3)cc2)C(N)=N1	0%[11.4 µM]	15%[9.22 µM]	0%[9.22 µM]	-4%
CN1/C(=C\C(=O)c2ccccc2Cl)c2ccccc2CC1(C)C	-9%	nt	nt	18µM*
Cc1occc1C(=O)Nc1cccc(C(=O)NCc2ccccc2)c1	2%	7%	0%	22µM*
Cc1c(C(=O)NCCSc2ccc(Cl)cc2)cccc1[N+](=O)[O-]	-5%	nt	nt	-14%
O=C(Nc1cccc(F)c1)[C@H](CSCc1ccccc1)N1Cc2ccccc2C1=O	nt	10%	-6%	nt
CSc1sc(C)cc1/C=N/O	-2%	nt	nt	16µM*
Cc1ccc(NC(=O)Cn2ncc3c4ccccc4n(Cc4ccccc4)c3c2=O)cc1Cl	nt	-10%	1%	nt
CCOc1ccccc1NS(=O)(=O)c1ccc2oc(=O)c3ncn(C)c3c2c1	nt	?	20µM*	nt
CN(Cc1ccccc1)S(=O)(=O)c1ccc(C(=O)Nc2nnc(C3CC3)o2)cc1	2%	1%	13µM*	-16%
CCSc1nnc(NC(=O)C(C(F)(F)F)C(F)(F)F)s1	-4%	nt	nt	3.5µM*
N#C/C(=C\c1cccc([N+](=O)[O-])c1)c1nnc2n1CCCCC2	-4%	nt	nt	32µM*
COC(=O)CS(=O)(=O)c1nnc([C@H](Cc2ccccc2)NC(=O)OC(C)(C)C)o1	-6%	?	?	11µM*
O=C(c1ccc(N2CCOCC2)cc1)c1cccs1	-1%	13µM*	7.9µM*	13µM*
CCCCOC(=O)Nc1nc2ccc(OC)cc2s1	7%	-6%	-6%	-13%
Cn1cc(Br)c(C(=O)NC2C3CC4CC(C3)CC2C4)n1 (stereo unspecified)	1%	3%	-1%	16µM*
CN(c1ccccc1)c1ccc(/C=C(\C#N)c2nnc3n2CCCCC3)cc1[N+](=O)[O-]	-3%	nt	nt	nt
Cc1cccc(N2CCN(C(=O)c3c(C)oc4ncnc(N5CCOCC5)c34)CC2)c1C	nt	4%	?	nt
SMILES	12-hLO inh	p53ts 32C tox	p53ts 39C tox	HPGD inh
COc1ccc(-n2nc(-c3ccc(C)cc3)c3cnc4cc(F)c(F)cc4c32)cc1	nt	1%	15%	nt
COC(=O)c1ccc(CSc2n[nH]c(=S)s2)o1	-2%	nt	nt	?
COc1ccc(OC)c(C2=Nn3c(nnc3-c3ccco3)SC2)c1	-4%	nt	nt	28µM*
Cc1ccc(/C=C/C(=O)N2CCN(S(=O)(=O)c3ccc(C)c(C)c3)CC2)o1	-16%	nt	nt	22µM*
Cc1nn(CCCC(=O)Nc2sc3c(c2C#N)CCC3)c(C)c1[N+](=O)[O-]	-3%	nt	nt	22µM*
Cn1c(=O)[nH]c(=O)c2c1nc(Br)n2Cc1ccccc1F	-4%	3%	9%	-50%
O=C(CCCCCCN1C(=O)c2ccccc2C1=O)NC1CCCCC1	-1%	-3%	10%	4.5µM*
COc1cc(/C=C/C(=O)c2ccc(C)c([N+](=O)[O-])c2)cc(OC)c1O	-10%	nt	nt	-8%
CCOC(=O)N1CCN(S(=O)(=O)c2ccc(OCC)c3ccccc23)CC1	-11%	12%	-12%	28µM*
COc1cccc(C(=O)NC(=S)Nc2ccc(N(C)C)cc2)c1	?	nt	nt	-17%
O=C(NC1CCCCCCC1)c1ccc(CNc2c(N3CCOCC3)c(=O)c2=O)cc1	-4%	2%	-1%	18µM*
O=C(NCc1ccc2c(c1)OCO2)c1cccc(C(=O)NCc2ccc3c(c2)OCO3)c1	-22%	5%	14%	-15%
CCN=c1scc(-c2ccc3c(c2)NC(=O)CO3)n1N=C1CCCC1	-8%	8%	-12%	16µM*
O=C(Oc1c(Br)cc(C(=S)N2CCOCC2)cc1Br)c1ccc(Cl)cc1	-26%	nt	nt	16µM*
CCOC(=O)c1ccc(-n2c(=S)sc3c(=O)[nH]c(C)nc32)cc1	-2%	13%	-8%	6.3µM*
Clc1ccc(CCNc2nc3ccccc3c3nc(-c4ccccc4)nn23)cc1	nt	-2%	-17%	nt
O=C(CSc1nncn2c1cc1sccc12)Nc1ccccc1C(F)(F)F	nt	3%	?	nt
Cc1ccc(C(=O)NCc2ccc(F)cc2)cc1NC(=O)c1nsc2ccccc12	nt	11%	-7%	nt
Cc1cc2oc(=O)cc(-c3ccccc3)c2c(C)c1-c1sccc1C=O	-4%[0.00818 µM]	nt	nt	40µM*
CC1(C)CC(=O)C(C(C2=C(O)CC(C)(C)CC2=O)c2ccc(Br)s2)C(=O)C1 (stereo unspecified)	-28%	nt	nt	1.4µM*
COc1ccc(O)c(-c2cc(-c3ccccc3[N+](=O)[O-])[nH]n2)c1	0%	nt	nt	22µM*
Cc1ccc(C2(c3ccc(C)cc3)CC2C(=O)Nc2ccc([N+](=O)[O-])cc2O)cc1 (stereo unspecified)	-21%	nt	nt	14µM*
O=C(Cn1cnc2ccccc2c1=O)Nc1nnc(SCc2ccccc2)s1	2%	nt	nt	22µM*
O=C(CSc1ncn(-c2ccccc2)n1)c1cccs1	-5%	-19%	-3%	8.9µM*
CCn1cc(C(=O)N(C)c2cc(C)ccc2C)c2cc(OC)c(OC)cc2c1=O	nt	1%	-22%	nt
NS(=O)(=O)c1ccc(NC(=O)c2csnn2)cc1	nt	-3%	14%	nt
Cc1ccc(CNC(=O)c2ccc3nc(SCc4ccc(F)cc4)[nH]c3c2)cc1	nt	-9%	?	nt
Cc1nc(-c2ccc(C(=O)N3CCOCC3)cc2)cs1	-1%	0%	-5%	8.9µM*
CCOC(=O)c1c(NC(=O)c2nc(SC(C)C)ncc2Cl)sc2c1CCCC2	nt	-1%	-7%	nt
Cc1ccc(OC(C)C(=O)Nc2nonc2-c2ccc(Br)cc2)cc1C (stereo unspecified)	nt	-1%	3%	nt
